Values joined by “and” are separate entries in the source; they are usually repeats but may differ in a detail not shown here. Equal values may be shown once. Out of some 5,500 compounds screened, about 2,000 (36%) were called active. About 18% were inconclusive and are not listed. No stated cut-off is given here; in the data, active means normalized growth mostly below about 0.91 (no sharp cut-off); inconclusive means no clear call, values can overlap the other calls; inactive means mostly above about 0.92. The list shows a part of the results.
Assay: chemical genetic growth profiling, strain panel (AID 1159580);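 further: tested at 20 µM; growth read once vehicle control cultures reached saturation at 30 °C; 1 = growth at the plate median or of vehicle wells; lower values mean less growth of the strain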
Details: growth OD

Measured: normalized growth

CCN(Cc1ccncc1)C(=O)C(CO)c1ccccc1 (stereo unspecified)
inactive: S. cerevisiae deletion strains, locus YJR075W, strain HOC1, hits give low values 0.989 | S. cerevisiae deletion strains, locus YKL009W, strain mrt4, hits give low values 1.01 | S. cerevisiae deletion strains, locus YKL068W, hits give low values 0.982 | S. cerevisiae deletion strains, locus YKL085W, strain MDH1 (second series), hits give low values 0.977 | S. cerevisiae deletion strains, locus YKL085W, strain MDH1, hits give low values 0.977 | S. cerevisiae deletion strains, locus YKL160W, strain elf1, hits give low values 1.02 | S. cerevisiae deletion strains, locus YKL190W, strain CNB1, hits give low values 0.992 | S. cerevisiae deletion strains, locus YKR001C, strain vps1, hits give low values 0.999 | S. cerevisiae deletion strains, locus YKR026C, strain gcn3, hits give low values 1.04 | S. cerevisiae deletion strains, locus YKR091W, strain srl3, hits give low values 1.02 | S. cerevisiae deletion strains, locus YLL001W, strain dnm1, hits give low values 1.02 | S. cerevisiae deletion strains, locus YLL026W, hits give low values 1.03 | S. cerevisiae deletion strains, locus YLL041C, strain sdh2, hits give low values 1.02 | S. cerevisiae deletion strains, locus YLR027C, strain aat2, hits give low values 1.02 | S. cerevisiae deletion strains, locus YLR039C, strain RIC1, hits give low values 0.977 | S. cerevisiae deletion strains, locus YLR058C, strain SHM2, hits give low values 0.998 | S. cerevisiae deletion strains, locus YLR102C, strain apc9, hits give low values 0.991 | S. cerevisiae deletion strains, locus YLR113W, strain HOG1, hits give low values 0.988 | S. cerevisiae deletion strains, locus YLR221C, strain rsa3, hits give low values 1.03 | S. cerevisiae deletion strains, locus YLR258W, strain gsy2, hits give low values 1.05 | S. cerevisiae deletion strains, locus YLR262C, strain YPT6 (second series), hits give low values 1.07 | S. cerevisiae deletion strains, locus YLR262C, strain YPT6, hits give low values 1.01 | S. cerevisiae deletion strains, locus YLR268W, strain sec22, hits give low values 0.954 | S. cerevisiae deletion strains, locus YLR320W, strain mms22, hits give low values 1.02 | S. cerevisiae deletion strains, locus YLR330W, strain CHS5, hits give low values 0.991 | S. cerevisiae deletion strains, locus YLR342W, strain FKS1 (second series), hits give low values 1.05 | S. cerevisiae deletion strains, locus YLR342W, strain FKS1, hits give low values 1.02 | S. cerevisiae deletion strains, locus YLR357W, strain rsc2, hits give low values 1.04 | S. cerevisiae deletion strains, locus YLR370C, strain arc18, hits give low values 1.03 | S. cerevisiae deletion strains, locus YLR371W, strain rom2, hits give low values 0.989 | S. cerevisiae deletion strains, locus YLR384C, strain iki3, hits give low values 1.03 | S. cerevisiae deletion strains, locus YLR418C, strain cdc73, hits give low values 0.995 | S. cerevisiae deletion strains, locus YML016C, strain PPZ1, hits give low values 1 | S. cerevisiae deletion strains, locus YML032C, strain rad52, hits give low values 0.978 | S. cerevisiae deletion strains, locus YML120C, strain ndi1, hits give low values 1.03 | S. cerevisiae deletion strains, locus YML124C, strain tub3, hits give low values 0.997 | S. cerevisiae deletion strains, locus YMR058W, strain fet3, hits give low values 1.02 | S. cerevisiae deletion strains, locus YMR078C, strain ctf18, hits give low values 0.999 | S. cerevisiae deletion strains, locus YMR125W, strain sto1, hits give low values 1.03 | S. cerevisiae deletion strains, locus YMR129W, hits give low values 1.02 | S. cerevisiae deletion strains, locus YMR205C, strain PFK2, hits give low values 1.05 | S. cerevisiae deletion strains, locus YMR223W, strain ubp8, hits give low values 1.02 | S. cerevisiae deletion strains, locus YMR231W, strain pep5, hits give low values 1.03 | S. cerevisiae deletion strains, locus YMR263W, strain SAP30, hits give low values 0.999 and 1 | S. cerevisiae deletion strains, locus YMR307W, strain GAS1, hits give low values 1.05 and 1.01 | S. cerevisiae deletion strains, locus YNL067W, strain RPL9B, hits give low values 0.98 | S. cerevisiae deletion strains, locus YNL071W, strain lat1, hits give low values 1.03 | S. cerevisiae deletion strains, locus YNL128W, strain TEP1, hits give low values 0.985 | S. cerevisiae deletion strains, locus YNL153C, strain GIM3, hits give low values 0.992 | S. cerevisiae deletion strains, locus YNL175C, strain NOP13, hits give low values 0.995 | S. cerevisiae deletion strains, locus YNL183C, strain NPR1, hits give low values 0.944 | S. cerevisiae deletion strains, locus YNL197C, strain WHI3, hits give low values 1.02 | S. cerevisiae deletion strains, locus YNL209W, strain ssb2, hits give low values 1.04 | S. cerevisiae deletion strains, locus YNL224C, strain SQS1, hits give low values 1 | S. cerevisiae deletion strains, locus YNL233W, strain BNI4, hits give low values 1 | S. cerevisiae deletion strains, locus YNL248C, strain rpa49, hits give low values 1.02 | S. cerevisiae deletion strains, locus YNL250W, strain rad50, hits give low values 0.982 | S. cerevisiae deletion strains, locus YNL271C, strain bni1, hits give low values 0.982 | S. cerevisiae deletion strains, locus YNL298W, strain CLA4, hits give low values 1 | S. cerevisiae deletion strains, locus YNL307C, strain MCK1, hits give low values 0.994 | S. cerevisiae deletion strains, locus YNL322C, strain KRE1 (second series), hits give low values 1.03 | S. cerevisiae deletion strains, locus YNL322C, strain KRE1, hits give low values 0.992 | S. cerevisiae deletion strains, locus YNR049C, strain mso1, hits give low values 1.04 | S. cerevisiae deletion strains, locus YNR052C, strain pop2, hits give low values 0.991 | S. cerevisiae deletion strains, locus YOL006C, strain TOP1, hits give low values 0.948 | S. cerevisiae deletion strains, locus YOL012C, strain htz1 0.82 | S. cerevisiae deletion strains, locus YOL147C, strain pex11, hits give low values 0.986 | S. cerevisiae deletion strains, locus YOR001W, strain rrp6, hits give low values 1.02 | S. cerevisiae deletion strains, locus YOR061W, strain CKA2, hits give low values 0.988 | S. cerevisiae deletion strains, locus YOR069W, strain VPS5, hits give low values 1 | S. cerevisiae deletion strains, locus YOR070C, strain gyp1, hits give low values 1.02 | S. cerevisiae deletion strains, locus YOR080W, strain dia2, hits give low values 1.03 | S. cerevisiae deletion strains, locus YOR083W, strain WHI5 (second series), hits give low values 1 | S. cerevisiae deletion strains, locus YOR083W, strain WHI5, hits give low values 1.01 | S. cerevisiae deletion strains, locus YOR106W, strain vam3, hits give low values 1.03 | S. cerevisiae deletion strains, locus YOR136W, strain idh2, hits give low values 0.997 | S. cerevisiae deletion strains, locus YOR144C, strain elg1, hits give low values 0.992 | S. cerevisiae deletion strains, locus YOR184W, strain ser1, hits give low values 1.01 | S. cerevisiae deletion strains, locus YOR231W, strain MKK1, hits give low values 0.987 | S. cerevisiae deletion strains, locus YOR265W, strain rbl2, hits give low values 1.02 | S. cerevisiae deletion strains, locus YOR270C, strain vph1, hits give low values 1.05 | S. cerevisiae deletion strains, locus YOR290C, strain snf2, hits give low values 1.01 | S. cerevisiae deletion strains, locus YOR316C, strain cot1, hits give low values 0.984 | S. cerevisiae deletion strains, locus YPL051W, strain arl3, hits give low values 1.04 | S. cerevisiae deletion strains, locus YPL055C, strain LGE1, hits give low values 1 | S. cerevisiae deletion strains, locus YPL078C, strain atp4, hits give low values 1.02 | S. cerevisiae deletion strains, locus YPL106C, strain sse1, hits give low values 1.02 | S. cerevisiae deletion strains, locus YPL240C, strain hsp82, hits give low values 1.03 | S. cerevisiae deletion strains, locus YPL241C, strain CIN2, hits give low values 0.999 | S. cerevisiae deletion strains, locus YPL256C, strain CLN2, hits give low values 0.977 | S. cerevisiae deletion strains, locus YPR119W, strain clb2, hits give low values 0.987 | S. cerevisiae deletion strains, locus YPR141C, strain kar3, hits give low values 0.99 | S. cerevisiae deletion strains, locus YPR163C, strain tif3, hits give low values 0.982 | S. cerevisiae deletion strains, locus YPR167C, strain met16, hits give low values 0.973 | S. cerevisiae deletion strains, strain wtn01, hits give low values 0.991 | S. cerevisiae strains, strain wild type, hits give low values 0.995

From PubChem BioAssay AID1159580 (chemical genetic matrix, 2015)
